Screens deposited in PubChem BioAssay by National Center for Advancing Translational Sciences (NCATS).
NIH3T3 tox: Cytotoxic Profiling in NIH 3T3 Cell Line of Diverse Libraries Using Quantitative High-Throughput Screening. NIH 3T3 viability, CellTiter-Glo ATP luminescence, 48-72 h. Potency, µM (highest dose often 96.7 µM), inactives show at the highest dose activity change, negative = cytotoxicity, actives largely listed as inhibitors. hit rate 4.3% among 94,000; note: nearly all actives have a fitted effect of over 55% in size
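Mouse fibroblast NIH 3T3 cells, 400 per well, received compound via pintool and were incubated for 48 or 72 hr prior to CellTiter-Glo ATP luminescence measurement.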
SNCA expr inh: Primary qHTS assay for inhibitors of alpha-synuclein gene (SNCA) expression; HEK-293 SNCA-luciferase knock-in, luminescence, 24 h; Potency, µM (titrated, usually from 57.2 µM), for the others: at the top dose activity change, negative = inhibition, actives largely listed as inhibitors; hit rate 0.17% among 140,000; AID 1671194, 2021;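 note: plate controls were DMSO cells for no effect and cell-free wells for full effect; nearly all actives have a fitted effect of over 45% in size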
NPR1 antag: Natriuretic polypeptide receptor (hNpr1) antagonism - Primary qHTS; Atrial natriuretic peptide receptor 1 (Homo sapiens), P16066; HEK293 hNpr1 GloSensor cGMP, ANP-stimulated luminescence; Potency, µM (titrated, usually from 46.3 µM), inactives show top-dose activity change, negative = inhibition, actives largely listed as inhibitors; hit rate 1.6% among 76,000; calls by dose curve; note: nearly all actives have a fitted effect of over 60% in size
Target sequence (P16066 whole entry, looked up): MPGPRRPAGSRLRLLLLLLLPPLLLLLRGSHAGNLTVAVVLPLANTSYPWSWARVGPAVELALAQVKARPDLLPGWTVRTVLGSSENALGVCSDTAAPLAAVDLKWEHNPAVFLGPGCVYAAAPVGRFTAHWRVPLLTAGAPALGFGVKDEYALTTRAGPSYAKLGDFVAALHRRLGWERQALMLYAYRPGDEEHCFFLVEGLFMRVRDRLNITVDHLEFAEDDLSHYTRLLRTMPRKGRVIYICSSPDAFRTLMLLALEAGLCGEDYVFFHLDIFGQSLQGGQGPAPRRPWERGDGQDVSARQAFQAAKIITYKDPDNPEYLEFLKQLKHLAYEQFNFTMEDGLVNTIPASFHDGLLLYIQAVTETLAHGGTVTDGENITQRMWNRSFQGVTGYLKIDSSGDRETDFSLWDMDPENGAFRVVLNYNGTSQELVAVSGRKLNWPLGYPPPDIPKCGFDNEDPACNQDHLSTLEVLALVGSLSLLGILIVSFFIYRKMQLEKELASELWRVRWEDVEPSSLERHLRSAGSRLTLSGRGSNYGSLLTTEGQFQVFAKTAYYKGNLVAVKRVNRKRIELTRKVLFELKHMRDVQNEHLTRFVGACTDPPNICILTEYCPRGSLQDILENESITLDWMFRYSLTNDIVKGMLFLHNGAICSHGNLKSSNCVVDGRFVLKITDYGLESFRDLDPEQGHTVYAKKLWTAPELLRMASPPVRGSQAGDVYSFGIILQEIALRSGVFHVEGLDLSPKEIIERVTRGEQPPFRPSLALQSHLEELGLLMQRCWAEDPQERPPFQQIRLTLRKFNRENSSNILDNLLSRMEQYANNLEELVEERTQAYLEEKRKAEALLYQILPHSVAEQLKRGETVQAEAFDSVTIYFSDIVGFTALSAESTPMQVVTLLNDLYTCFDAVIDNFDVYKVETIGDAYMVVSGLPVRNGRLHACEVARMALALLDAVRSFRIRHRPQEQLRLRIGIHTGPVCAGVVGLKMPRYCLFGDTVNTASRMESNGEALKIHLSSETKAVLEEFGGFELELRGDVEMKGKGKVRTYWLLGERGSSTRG
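HEK293 cells stably expressing human Npr1 and cGMP GloSensor pGS-40F, loaded 2 h with 2% GloSensor reagent, given compound 30 min at room temperature. Luminescence read before and 20 min after 0.1 nM hNppA.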
HEK cytotox: Cytotoxic Profiling in HEK 293 Cell Line of Diverse Libraries Using Quantitative High-Throughput Screening; HEK 293 viability, ATP luminescence (CellTiter-Glo), 48-72 h; Potency, µM (top dose mostly 115 µM), for inactives: at the top dose activity change, negative = cytotoxicity, most hits filed as inhibitors; hit rate 6.6% among 94,000; AID 1345083, 2018; note: nearly all actives have a fitted effect of over 60% in size
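ATP-coupled CellTiter-Glo luminescence served as viability read-out, recorded 10 min after reagent addition at room temperature. HEK 293 cells, 250 cells/well, had been incubated with pintool-transferred compound for 48 or 72 hr at 37 degree Celsius.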
SNCA viab count: GF-AFC viability counterscreen for inhibitors of alpha-synuclein gene (SNCA) expression; hit rate 0.12% among 150,000; HEK-293-SNCA-luc viability, GF-AFC fluorescence, 24 h; Potency, µM (top dose mostly 57.1 µM), for inactives: top-dose activity change, negative = cytotoxicity, most hits filed as cytotoxic;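 note: 0% = DMSO-treated cells and -100% = medium-only wells without cells; nearly all actives have a fitted effect of over 30% in size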
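Cytotoxicity counterscreen: after 24 h compound treatment of genome-edited SNCA-luciferase HEK-293 cells, live-cell protease substrate GF-AFC read by fluorescence after 30 min; activity scaled between DMSO (0%) and medium-only (-100%), curves Hill-fitted.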
FLuc inh: Firefly luciferase inhibition profiling of diverse chemical library using quantitative high-throughput screening | Potency, µM (top dose mostly 115 µM), hits mostly inhibitors | Luciferin 4-monooxygenase (Photinus pyralis), P08659 | purified P. pyralis luciferase, luminescence, biochemical | AID 1347043, 2019 | hit rate 2.5% among 76,000; note: nearly all actives have a fitted effect of over 65% in size
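Luminescence read by CCD imaging after purified firefly luciferase (10nM final) was added to substrate buffer holding 10uM D-luciferin and 10uM ATP, pH 7.5, pre-dosed with compound.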
* marks the source's active call; other numbers are inactive results; [ ] = another dose, or the depositor's remark. Hits are enriched below; roughly 7.2% of the tested compounds scored in any of these assays. Unless noted, calls come from the whole dose curve; as a rule, active = well fitted curve in the direction sought with a large enough effect; inconclusive = small, poorly fitted or top-dose-only effect, or another doubt; inactive = no such curve, though single readings can be large; an effect the other way counts as inactive or inconclusive. Unless noted, % is set by controls: 0 for no effect and ±100 for the full control effect; potency is the fitted concentration of half-maximal effect.

What do the screens show for `CC(C)(Oc1nn(Cc2cccc(Cl)c2)c2ccccc12)C(=O)NCCCn1ccnc1`?
NIH3T3 tox: 32µM*; SNCA expr inh: -21%; NPR1 antag: inconclusive; HEK cytotox: 50µM*; SNCA viab count: -21%; FLuc inh: inactive

Results for CN1CC(=O)N(C2CCCNCC2)Cc2c1ncnc2N1CCNC(=O)C1 (stereo unspecified) ?
NIH3T3 tox: inactive; SNCA expr inh: 4%; HEK cytotox: inactive; SNCA viab count: 8%

What do the screens show for `Cc1nn(-c2ccccc2)c2c1C(C1CC1)N(C1CCN(C(=O)c3ccc(F)cc3)C1)C2=O` (stereo unspecified)?
NIH3T3 tox: inconclusive; HEK cytotox: 35µM*

Results for Cc1cccc(C(=O)N2CCN(C(=O)c3nnn4c3COC(c3ccccc3)C4)CC2)c1 (stereo unspecified) ?
NIH3T3 tox: -21%; SNCA expr inh: -10%; NPR1 antag: inconclusive; HEK cytotox: inconclusive; SNCA viab count: -10%; FLuc inh: inactive

How did Cc1ccc(NC(=O)N2C[C@@H](F)C[C@H]2C(=O)N2CCc3ccccc3C2)cc1F do in these assays?
NIH3T3 tox: 35µM*; SNCA expr inh: 23%; NPR1 antag: -1%; HEK cytotox: 40µM*; SNCA viab count: -20%; FLuc inh: inactive

What do the screens show for `O=[S+]([O-])(c1cccc(C(F)(F)F)c1)N1CCN(c2ccnc3ccnn23)CC1`?
NIH3T3 tox: inconclusive; SNCA expr inh: 13%; HEK cytotox: inconclusive; SNCA viab count: 3%

How did COc1ccc2cc1Nc1ccc(cc1)C[C@H](NC(=O)Cc1cccc(Cl)c1)C(=O)N(C)[C@H](C(=O)NCCC(C)C)C2 do in these assays?
NIH3T3 tox: 25µM*; SNCA expr inh: inconclusive; NPR1 antag: -1%; HEK cytotox: inconclusive; SNCA viab count: inconclusive; FLuc inh: inactive

What do the screens show for `Cn1cc(-c2cnc3[nH]cc(CC(=O)Nc4cccnc4)c3c2)cn1`?
NIH3T3 tox: inconclusive; SNCA expr inh: -3%[87.6 µM]; NPR1 antag: 1%[70.6 µM]; HEK cytotox: -21%[172 µM]; SNCA viab count: -18%[87.6 µM]; FLuc inh: inactive

How did CCOCCCNC(=O)N1CCc2c(c(-c3nncn3Cc3ccccc3)nn2C)C1 do in these assays?
NIH3T3 tox: -3%; SNCA expr inh: 17%; NPR1 antag: 4%; HEK cytotox: inactive; SNCA viab count: -1%; FLuc inh: inactive

What do the screens show for `CN(C)CCN(C)[C@@H]1[C@H](O)[C@H](CO)O[C@@H]1CN(Cc1ccc(Cl)cc1)Cc1cccc(Cl)c1`?
NIH3T3 tox: 28µM*; SNCA expr inh: inconclusive; NPR1 antag: inconclusive; HEK cytotox: inconclusive; SNCA viab count: inconclusive; FLuc inh: inactive

Results for CC1=C[C@@H](CNC(=O)c2ccnc(Cl)c2)[C@H](C(C)C)C[C@H]1Cc1nc2ccc(C)cc2[nH]1 ?
NIH3T3 tox: 18µM*; SNCA expr inh: inconclusive; NPR1 antag: inconclusive; HEK cytotox: inconclusive; SNCA viab count: inconclusive; FLuc inh: inactive

What do the screens show for `O=C1NCCCCCCN(C(=O)CC2CCCCC2)[C@H]2C[C@H](c3nc(-c4cnccn4)no3)C[C@@H]12`?
NIH3T3 tox: -27%; SNCA expr inh: 17%; NPR1 antag: -4%; HEK cytotox: inconclusive; SNCA viab count: -23%; FLuc inh: inactive

What do the screens show for `Cc1cccc(OCC2(CNC(=O)c3cc(C)nn3C)C[C@@H](O)[C@@H](O)C2)n1` (stereo partly specified)?
NIH3T3 tox: -32%[138 µM]; SNCA expr inh: 26%[87.6 µM]; NPR1 antag: -1%[70.6 µM]; HEK cytotox: -24%[172 µM]; SNCA viab count: -9%[87.6 µM]; FLuc inh: inactive

How did CN(C)CC(C)(C)NC(=O)c1csc2nc(-c3cccc(C(F)(F)F)c3)cn12 do in these assays?
NIH3T3 tox: inconclusive; SNCA expr inh: -14%; NPR1 antag: -9%; HEK cytotox: 45µM*; SNCA viab count: -1%; FLuc inh: inactive

How did COc1cccc(S(=O)(=O)NCC(=O)N2CCCCCNC(=O)CC2c2ccccc2)c1 (stereo unspecified) do in these assays?
NIH3T3 tox: -11%; SNCA expr inh: -3%; NPR1 antag: 4%; HEK cytotox: -3%; SNCA viab count: -20%; FLuc inh: inactive

What do the screens show for `O=C1COCC2(CN1Cc1ccccc1)CN(C(=O)C1(c3ccccc3)CC1)C2`?
NIH3T3 tox: 79µM*; SNCA expr inh: -10%[87.6 µM]; NPR1 antag: 6%[70.6 µM]; HEK cytotox: -1%[172 µM]; SNCA viab count: 4%[87.6 µM]; FLuc inh: inactive

Results for COc1ccc(CC(=O)NC2CCN(C(=O)c3ccc(-c4cccc(OC)c4)cc3)CC2)cc1 ?
NIH3T3 tox: 35µM*; SNCA expr inh: 4%; HEK cytotox: 45µM*; SNCA viab count: 3%[12.5 µM]

Results for O=C(Nc1ccc(Oc2ccccc2)cc1)N[C@H]1CO[C@H]2[C@@H]1OC[C@@H]2n1nnnc1Oc1ccccc1 ?
NIH3T3 tox: inconclusive; SNCA expr inh: inconclusive; NPR1 antag: -23%; HEK cytotox: inconclusive; SNCA viab count: -19%; FLuc inh: inactive

Results for O=C(Nc1nccs1)[C@@H]1C[C@@H](c2ccc(F)cc2)N(Cc2ccccc2)C1 ?
NIH3T3 tox: inconclusive; SNCA expr inh: -26%[87.6 µM]; NPR1 antag: inconclusive; HEK cytotox: 40µM*; SNCA viab count: -15%[87.6 µM]; FLuc inh: inactive

Results for CC(=O)Nc1ccc(S(=O)(=O)N[C@H]2C[C@@H](c3nc(-c4ccc(F)cc4)no3)N(C)C2)cc1 ?
NIH3T3 tox: -28%; SNCA expr inh: -2%; NPR1 antag: inconclusive; HEK cytotox: inconclusive; SNCA viab count: -10%; FLuc inh: inactive

Results for OCc1cccc(-c2ccc3ncc(Nc4ccc(OCCN5CCCC5)cc4)n3n2)c1 ?
NIH3T3 tox: inconclusive; SNCA expr inh: 6%[87.6 µM]; NPR1 antag: 6%[70.6 µM]; HEK cytotox: 100µM*; SNCA viab count: -27%[87.6 µM]; FLuc inh: inactive

What do the screens show for `COc1ccc(CC(=O)N[C@H]2C[C@@H](c3nc(-c4ccc(OC(F)(F)F)cc4)no3)N(C)C2)cc1`?
NIH3T3 tox: inconclusive; SNCA expr inh: 2%; NPR1 antag: inconclusive; HEK cytotox: 35µM*; SNCA viab count: -9%; FLuc inh: inactive
